Assay results: PubChem BioAssay (NCATS)
Several values for one entry are separate records, joined by “and”; a condition that tells them apart may be missing. Identical values can stand only once. Inconclusive results are not listed. Entries that show only a call come without a potency. Activity calls are given as the source filed them. Unless noted, the call rests on the fitted dose curve; in most records, active means well fitted curve in the direction sought with a large enough effect; inconclusive means small, poorly fitted or top-dose-only effect, or another doubt; inactive means no such curve, though single readings can be large; an effect the other way counts as inactive or inconclusive.

Legend:
[1] = Validation of Assay for Modulators of Lamin A Splicing (AID 1459; active means well fitted curve in the direction sought with a large enough effect in the signal ratio; the % refers to the signal ratio;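 further: cells exposed to compound for two days before reading; ratio rise marks activators and ratio drop marks inhibitors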)
How it was run: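 Splicing correction read as GFP (500-530 nm) over DsRed2 (575-640 nm) object intensity after 48 h compound exposure of reporter HeLa S3 clones (600 cells/well, 2% FBS medium); ancitabine and cycloheximide titrations, 0.5% DMSO as vehicle.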

[2] = qHTS Assay for Lipid Storage Modulators (AID 1519; calls by dose curve); conditions: Drosophila S3 cells, BODIPY lipid droplet/cell ratio, laser cytometry, cells loaded with oleic acid; for activity change, negative = inhibition: at 57.5 µM (top of the series)
How it was run: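 Cells seeded at 5,000 per well were treated with compounds over a concentration series and loaded with oleic acid (400 uM, as added). Lipid droplet fluorescence (488 nm excitation, 500-530 nm channel) was read by laser-scanning cytometry and normalized to 20 uM Triacsin C.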

[3] = target: DNA repair nuclease/redox regulator APEX1 (Homo sapiens) (UniProt P27695); test: qHTS Validation Assay for Inhibitors of the Human Apurinic/apyrimidinic Endonuclease 1 (APE1) (AID 1705; further: potency means the concentration at half of the fitted maximal effect;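 on activity change, negative = inhibition: TAMRA fluorescence gain over two minutes as APE1 cuts a quenched THF abasic duplex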)
Sequence of DNA repair nuclease/redox regulator APEX1 (Homo sapiens) (P27695 whole entry, looked up): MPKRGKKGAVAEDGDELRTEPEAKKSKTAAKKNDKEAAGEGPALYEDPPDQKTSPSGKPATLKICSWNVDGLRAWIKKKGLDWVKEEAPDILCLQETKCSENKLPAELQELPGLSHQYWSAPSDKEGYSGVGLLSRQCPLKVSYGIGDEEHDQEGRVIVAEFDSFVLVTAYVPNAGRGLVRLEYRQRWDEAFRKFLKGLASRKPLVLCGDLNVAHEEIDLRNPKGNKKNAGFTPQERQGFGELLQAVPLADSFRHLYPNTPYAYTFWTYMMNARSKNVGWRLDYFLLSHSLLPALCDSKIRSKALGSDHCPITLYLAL
How it was run: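 Activity read as rising fluorescence (598 nm emission, 525 nm excitation) from incision of a TAMRA/BHQ-2 duplex carrying a THF abasic site (50 nM). Compound and enzyme sat 15 min at RT before substrate start; signal change between first and third 60-s reads.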

[4] = Counterscreen for APE1 Inhibitors: Fluorescent Dye Displacement Validation Assay (AID 1707)
How it was run: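 Signal: ThO fluorescence (ex 480 nm/em 540 nm) on binding 50 nM dsDNA; displacement by test compound reduces it. Conditions: 250 nM dye, 50 mM Tris-HCl pH7.5, 2 mM MgCl2, 50mM NaCl, 0.01% Tween-20.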

[5] = target: Endonuclease 4 (Escherichia coli (strain K12)) (UniProt P0A6C1); test: Counterscreen for APE1 Inhibitors: qHTS Validation Assay for Inhibitors of Endonuclease IV (AID 1708)
How it was run: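 Read-out: fluorescence rise (ex 525/em 598 nm) from incision of a TAMRA/BHQ-2 double-stranded THF abasic-site substrate (50 nM), measured kinetically; third-minus-first read difference gave reaction progress. Enzyme 2 nM.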

[6] = qHTS for differential inhibitors of proliferation of Plasmodium falciparum line GB4 (AID 1816); conditions: Potency: Plasmodium falciparum GB4 proliferation inhibition;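 further: parasite growth measured after 72 h incubation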; further: potency means the concentration at half of the fitted maximal effect
[7] = qHTS for differential inhibitors of proliferation of Plasmodium falciparum line 3D7 (AID 1876); further: potency means the concentration at half of the fitted maximal effect
[8] = qHTS for differential inhibitors of proliferation of Plasmodium falciparum line D10 (AID 1877);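 further: parasites grown with compound for 72 h before DNA staining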; further: potency means the concentration at half of the fitted maximal effect
[9] = qHTS for differential inhibitors of proliferation of Plasmodium falciparum line Dd2 (AID 1882); conditions: Potency: Plasmodium falciparum Dd2 proliferation inhibition; further: nearly all actives have a fitted effect of over 65% in size; further: potency means the concentration at half of the fitted maximal effect;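 on activity change, negative = inhibition: compound exposure of 72 h on infected erythrocytes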
How it was run: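 RBC culture, 0.3% parasitemia / 2.5% Hct final; cpd added by pin tool in DMSO; 72 h, 37 C, 5% CO2; lysis buffer + SYBR Green I, o/n RT dark; FI 485/535; norm. to artemisinin 0.29 uM and DMSO.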

[10] = qHTS for differential inhibitors of proliferation of Plasmodium falciparum line W2 (AID 1883); conditions: Potency: Plasmodium falciparum W2 proliferation inhibition;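 further: parasites grown with compound for 72 h before lysis and staining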; further: potency means the concentration at half of the fitted maximal effect
[11] = target: alpha-glucosidase (Oryza sativa, rice) (UniProt Q653V4); test: Counterscreen for Glucocerebrosidase Inhibitors: qHTS Assay for Rice alpha-Glucosidase at pH 5.0 (AID 997)
How it was run: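 Endpoint fluorogenic assay at pH 5.0: compounds (0.7 nM to 77 uM) titrated against 4 nM rice enzyme and 400 uM 4-MU-alpha-glucoside for 20 min at room temperature; NaOH/glycine stop, read ex 365/em 440 nm, Hill-fitted AC50.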

[12] = target: Alpha-galactosidase A (Homo sapiens) (UniProt P06280); test: Counterscreen for Glucocerebrosidase Inhibitors: qHTS Assay for Human alpha-Galactosidase at pH 4.5 (AID 992)
Sequence of Alpha-galactosidase A (Homo sapiens) (P06280 whole entry, looked up): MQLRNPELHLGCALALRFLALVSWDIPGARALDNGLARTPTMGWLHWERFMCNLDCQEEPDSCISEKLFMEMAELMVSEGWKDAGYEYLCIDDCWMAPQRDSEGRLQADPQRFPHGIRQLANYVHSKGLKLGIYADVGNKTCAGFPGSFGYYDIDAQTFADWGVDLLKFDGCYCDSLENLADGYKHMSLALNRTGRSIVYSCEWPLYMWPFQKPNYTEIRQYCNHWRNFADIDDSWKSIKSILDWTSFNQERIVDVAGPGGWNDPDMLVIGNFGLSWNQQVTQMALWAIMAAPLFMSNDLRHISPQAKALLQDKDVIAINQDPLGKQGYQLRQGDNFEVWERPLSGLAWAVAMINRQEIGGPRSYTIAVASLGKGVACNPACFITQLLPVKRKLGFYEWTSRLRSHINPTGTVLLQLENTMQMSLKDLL
How it was run: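 Citrate buffer pH 4.5, Tween-20 0.005%. Enzyme 2 nM, substrate 80 uM, 20 min RT. Stop pH 10. Fluorescence Ex 365/Em 440. AC50 by Hill fit.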

[13] = qHTS for differential inhibitors of proliferation of Plasmodium falciparum line 7G8 (AID 1815);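 further: parasite growth measured after three days of incubation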; further: potency means the concentration at half of the fitted maximal effect
[14] = measured here: cell count channel max response
[15] = measured here: lipid channel max response

For `CC1CN(S(=O)(=O)c2cccc3cnccc23)CCN1` (stereo not drawn), the outcome [1] was “inactive”, the activity change, negative = inhibition [2] was 1.97% (inactive) and the max response [2, 14] was 5.7%. For the same compound, the max response [2, 15] was 7.5%, the Potency [3] was “inactive” and the Potency [4] was “inactive”. For the same compound, the Potency [5] was “inactive”, the Potency [6] was 11.2 µM (active) and the Potency [7] was “inactive”. The Potency [8] was “inactive”, the Potency [9] was “inactive” and the Potency [10] was 7.94 µM (active).
In the case of `CN1CCc2cc(NC(=O)Nc3cccnc3)ccc21`, the outcome [11] is reported as “inactive”, the outcome [1] is reported as “inactive” and the activity change, negative = inhibition [2] is reported as 0.252% (inactive). The max response [2, 14] was 32.8%, the max response [2, 15] was 37.5% and the Potency [3] was “inactive”. The Potency [4] was “inactive”, the Potency [7] was “inactive” and the Potency [8] was “inactive”. For the same compound, the Potency [9] was “inactive”.
With `CN(C)c1nc(N)c(C(=O)N=C(N)N)nc1Cl` the outcome [11] was “inactive”, the outcome [1] was “inactive” and the activity change, negative = inhibition [2] was 1.32% (inactive). For the same compound, the max response [2, 14] was -30.3%, the max response [2, 15] was -31.1% and the Potency [3] was “inactive”. The Potency [4] was “inactive”, the Potency [6] was 12.6 µM (active) and the Potency [7] was 10 µM (active). The Potency [8] was 11.2 µM (active), the Potency [9] was “inactive” and the Potency [10] was 12.6 µM (active).
With `O=c1[nH]c2cc(C(F)(F)F)ccc2n1-c1cc(C(F)(F)F)ccc1O` the outcome [12] was “inactive”, the outcome [11] was “inactive” and the outcome [1] was “inactive”. For the same compound, the activity change, negative = inhibition [2] was -0.787% (inactive), the max response [2, 14] was 34.5% and the max response [2, 15] was 34%. For the same compound, the Potency [3] was “inactive”, the Potency [4] was “inactive” and the Potency [13] was 4.47 µM (active). The Potency [6] was 3.98 µM (active), the Potency [8] was 10 µM (active) and the Potency [9] was 8.91 µM (active). For the same compound, the Potency [10] was 7.08 µM (active).
With `Fc1cccc(/C=N/N=C/c2cccc(F)c2)c1` the outcome [1] was “inactive”, the activity change, negative = inhibition [2] was 2.18% (inactive) and the max response [2, 14] was -17.3%. The max response [2, 15] was -14.5%, the Potency [3] was “inactive” and the Potency [4] was “inactive”. For the same compound, the Potency [5] was “inactive”, the Potency [13] was “inactive” and the Potency [6] was “inactive”. The Potency [8] was “inactive” and the Potency [9] was “inactive”.
With `OC[C@H]1O[C@@H](n2cnc3c(NC4CCCCC4)ncnc32)[C@H](O)[C@@H]1O` the outcome [1] was “inactive”, the activity change, negative = inhibition [2] was 0.866% (inactive) and the max response [2, 14] was -23.3%. The max response [2, 15] was -24.5%, the Potency [3] was “inactive” and the Potency [4] was “inactive”. The Potency [5] was “inactive”, the Potency [13] was “inactive” and the Potency [6] was “inactive”. The Potency [7] was “inactive”, the Potency [8] was “inactive” and the Potency [9] was “inactive”.
For `NC(CCCP(=O)(O)O)C(=O)O` (stereo not drawn), the outcome [1] was “inactive”, the activity change, negative = inhibition [2] was 0.0706% (inactive) and the max response [2, 14] was -11.8%. For the same compound, the max response [2, 15] was -9.55%, the Potency [4] was “inactive” and the Potency [5] was “inactive”. For the same compound, the Potency [13] was “inactive”, the Potency [6] was “inactive” and the Potency [7] was “inactive”. For the same compound, the Potency [8] was “inactive”, the Potency [9] was “inactive” and the Potency [10] was “inactive”.
For `COc1cccc(OC)c1OCCNCC1COc2ccccc2O1` (stereo not drawn), the outcome [1] was “inactive”, the activity change, negative = inhibition [2] was 3.94% (inactive) and -4.43% (inactive) and the max response [2, 14] was 10.2% and -61.3%. For the same compound, the max response [2, 15] was 14.3% and -62.3%, the Potency [4] was “inactive” and the Potency [5] was “inactive”. The Potency [13] was 7.94 µM (active) and the Potency [10] was 3.98 µM (active).
In the case of `OCC1O[C@H](O)C(Cl)C(O)C1O` (stereo partly drawn), the outcome [1] is reported as “inactive”, the activity change, negative = inhibition [2] is reported as 0.529% (inactive) and the max response [2, 14] is reported as -14.2%. The max response [2, 15] was -14.7%, the Potency [3] was “inactive” and the Potency [4] was “inactive”. For the same compound, the Potency [5] was “inactive”, the Potency [6] was “inactive” and the Potency [7] was “inactive”. The Potency [8] was “inactive”, the Potency [9] was “inactive” and the Potency [10] was “inactive”.
For `COc1cc2nc(N3CCN(C(=O)OCc4ccccc4)C(C(=O)NC(C)(C)C)C3)nc(N)c2cc1OC` (stereo not drawn), the outcome [1] was “inactive”, the activity change, negative = inhibition [2] was 1.16% (inactive) and the max response [2, 14] was 38.8%. For the same compound, the max response [2, 15] was 39.8%, the Potency [4] was “inactive” and the Potency [5] was “inactive”. For the same compound, the Potency [13] was 2.82 µM (active), the Potency [6] was 2.82 µM (active) and the Potency [7] was 3.16 µM (active). For the same compound, the Potency [8] was 10 µM (active), the Potency [9] was 8.91 µM (active) and the Potency [10] was 2.24 µM (active).
In the case of `COc1cccc(C(=O)NCCN2CCN(c3ccc(Cl)cc3)CC2)c1`, the outcome [12] is reported as “inactive”, the outcome [11] is reported as “inactive” and the outcome [1] is reported as “inactive”. The activity change, negative = inhibition [2] was -1.54% (inactive), the max response [2, 14] was -16.3% and the max response [2, 15] was -18.1%. For the same compound, the Potency [3] was “inactive”, the Potency [4] was “inactive” and the Potency [6] was “inactive”. The Potency [9] was “inactive” and the Potency [10] was 14.1 µM (active).
For `Cc1ccccc1CNc1ncnc2c1ncn2C1OC(CO)C(O)C1O` (stereo not drawn), the outcome [1] was “inactive”, the activity change, negative = inhibition [2] was 0.209% (inactive) and the max response [2, 14] was -22.5%. The max response [2, 15] was -21.9%, the Potency [3] was “inactive” and the Potency [4] was “inactive”. For the same compound, the Potency [13] was “inactive”, the Potency [6] was “inactive” and the Potency [7] was “inactive”. The Potency [8] was “inactive”, the Potency [9] was “inactive” and the Potency [10] was “inactive”.
With `C=CC(N)CCC(=O)O` (stereo not drawn) the outcome [1] was “inactive”, the activity change, negative = inhibition [2] was 4.04% (inactive) and the max response [2, 14] was 13.5%. For the same compound, the max response [2, 15] was 19.4%, the Potency [4] was “inactive” and the Potency [5] was “inactive”. The Potency [13] was “inactive”, the Potency [6] was “inactive” and the Potency [7] was “inactive”. The Potency [8] was “inactive”, the Potency [9] was “inactive” and the Potency [10] was “inactive”.
With `O=C(/C=C/c1ccc(O)cc1)c1ccc(O)cc1O` the outcome [1] was “inactive”, the activity change, negative = inhibition [2] was 6.63% (inactive) and 0.947% (inactive) and the max response [2, 14] was 1.72% and 46.2%. The max response [2, 15] was 5.97% and 48.5%, the Potency [4] was “inactive” and the Potency [13] was 10 µM (active). The Potency [6] was 7.94 µM (active), the Potency [8] was 12.6 µM (active) and the Potency [10] was 10 µM (active).
For `CC1(C)CCC=[N+]1[O-]`, the outcome [12] was “inactive”, the outcome [11] was “inactive” and the outcome [1] was “inactive”. The activity change, negative = inhibition [2] was 0.483% (inactive), the max response [2, 14] was -28.1% and the max response [2, 15] was -25.6%. For the same compound, the Potency [4] was “inactive”, the Potency [5] was “inactive” and the Potency [13] was “inactive”. The Potency [6] was “inactive”, the Potency [7] was “inactive” and the Potency [8] was “inactive”. The Potency [9] was “inactive” and the Potency [10] was “inactive”.
In the case of `NCCCCCCCCCCN`, the outcome [11] is reported as “inactive”, the outcome [1] is reported as “inactive” and the activity change, negative = inhibition [2] is reported as -1.41% (inactive). The max response [2, 14] was 42.1%, the max response [2, 15] was 42.6% and the Potency [3] was “inactive”. The Potency [4] was “inactive”, the Potency [13] was “inactive” and the Potency [6] was “inactive”. For the same compound, the Potency [7] was “inactive”, the Potency [8] was “inactive” and the Potency [9] was “inactive”.
With `COc1cc(C(O)CO)ccc1OS(=O)(=O)O` (stereo not drawn) the outcome [1] was “inactive”, the activity change, negative = inhibition [2] was 0.915% (inactive) and the max response [2, 14] was -36.7%. For the same compound, the max response [2, 15] was -37%, the Potency [3] was “inactive” and the Potency [4] was “inactive”. For the same compound, the Potency [5] was “inactive”, the Potency [13] was “inactive” and the Potency [6] was “inactive”. The Potency [7] was “inactive”, the Potency [8] was “inactive” and the Potency [9] was “inactive”. The Potency [10] was “inactive”.
In the case of `N#C/C(=C\c1ccc(O)c(O)c1)C(=O)c1ccc(O)c(O)c1`, the outcome [12] is reported as “inactive”, the outcome [11] is reported as “inactive” and the outcome [1] is reported as “inactive”. The activity change, negative = inhibition [2] was -0.353% (inactive), the max response [2, 14] was 19.5% and the max response [2, 15] was 19.3%. The Potency [3] was 0.282 µM (active), the Potency [4] was “inactive” and the Potency [5] was “inactive”. The Potency [7] was 10 µM (active) and the Potency [10] was 12.6 µM (active).
